Assay results from PubChem BioAssay.
Inconclusive results are not listed. The source made the active and inactive calls.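 How the source made its calls, unless noted: active means differentiation response of at least 50%, scaled between solvent and reference control, from cells with both markers; inactive means the rest.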

Tests used:
[1] = yeast TOR pathway RPL19A-GFP modulators, primary screen, cell-based, S. cerevisiae, multiplex flow cytometry (AID 1862; in the data active means percent of DMSO control GFP below about 86%;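 further: lower values mimic rapamycin by blocking the RPL19A rise seen in DMSO cells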); settings: S. cerevisiae RPL19A-GFP strain, flow cytometry fluorescence, 3 h; at 10 µM; stronger effect = lower value
[2] = modulators of MEP2-GFP levels in yeast, primary screen, S. cerevisiae, multiplex flow cytometry (AID 1867;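 active means GFP response, as percent of the DMSO control, above the screen-wide mean plus 3 SD, about 139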;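 further: median GFP channel fluorescence of barcode-gated MEP2-GFP cells measured by flow cytometry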); settings: S. cerevisiae MEP2-GFP strain, 3 h, at 10 µM, stronger effect = higher value, 100% means same as DMSO wells
[3] = modulators of CIT2-GFP expression in yeast, primary screen, S. cerevisiae, GFP fusion, multiplex flow cytometry (AID 1870;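 active means percent response above a set limit, the screen-wide mean plus 3 SD, cut at about 130% in these data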;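 further: barcoded CIT2-GFP strain pooled with four other GFP strains with rapamycin as positive control; median GFP fluorescence per well over plate mean of DMSO wells so 100% = DMSO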); settings: 3 h, at 10 µM, stronger effect = higher value
[4] = modulators of LAP4-GFP expression in yeast, primary screen, S. cerevisiae, multiplex flow cytometry (AID 1873;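 active means GFP signal, as percent of the solvent control, above the screen mean plus 3 SD, about 149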); settings: 3 h, at 10 µM, stronger effect = higher value
[5] = modulators of AGP1-GFP expression in yeast TOR pathway, primary screen, cell-based, multiplex flow cytometry, S. cerevisiae (AID 1887;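 active means GFP signal above the screen-wide mean plus 3 SD, that is over about 124.5% of the solvent control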;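 further: AGP1-GFP fusion strain of S. cerevisiae within a five-strain barcoded multiplex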); settings: 3 h, at 10 µM, stronger effect = higher value
[6] = inhibitors of CD8+ T cell-vesicle binding, pilot screen, LFA-1/ICAM-1 modulator project, MLPCN validation set, flow cytometry (AID 2523;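 active means response below a set limit, under 55% cells CD8-positive and vesicle-bound, and CD8 cells' 90th-percentile brightness under 279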;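 on vesicle binding response: mean PE anti-B7-1 fluorescence of CD8+ cells relative to row control; 100% = QL9-loaded vesicles with DMSO vehicle in the same plate row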); settings: 2C mouse CD8+ T cells, at 7 µM, stronger effect = lower value; double positive events: measured here: CD8+/vesicle+ event percentage
[7] = molecular target: Integrin beta-1 (Homo sapiens) + Integrin alpha-4 (Homo sapiens) (UniProt P13612+P05556); test: inhibition of HUTS-21 binding to VLA-4, pilot screen, VLA-4 allosteric modulator project, U937 cells, HUTS-21 mAb, flow cytometry, validation set (AID 2674;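 active means inhibition above 50%, about 3 SD of the validation set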;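 further: antibody binding induced by the VLA-4 ligand LDV present at three times its Kd; 0% = LDV ligand with antibody and no compound and 100% = antibody without LDV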); settings: HUTS-21 LIBS mAb binding, at 6.7 µM, stronger effect = higher value, binding induced by LDV ligand
Sequence of Integrin beta-1 (Homo sapiens) + Integrin alpha-4 (Homo sapiens) (P05556 whole entry, looked up): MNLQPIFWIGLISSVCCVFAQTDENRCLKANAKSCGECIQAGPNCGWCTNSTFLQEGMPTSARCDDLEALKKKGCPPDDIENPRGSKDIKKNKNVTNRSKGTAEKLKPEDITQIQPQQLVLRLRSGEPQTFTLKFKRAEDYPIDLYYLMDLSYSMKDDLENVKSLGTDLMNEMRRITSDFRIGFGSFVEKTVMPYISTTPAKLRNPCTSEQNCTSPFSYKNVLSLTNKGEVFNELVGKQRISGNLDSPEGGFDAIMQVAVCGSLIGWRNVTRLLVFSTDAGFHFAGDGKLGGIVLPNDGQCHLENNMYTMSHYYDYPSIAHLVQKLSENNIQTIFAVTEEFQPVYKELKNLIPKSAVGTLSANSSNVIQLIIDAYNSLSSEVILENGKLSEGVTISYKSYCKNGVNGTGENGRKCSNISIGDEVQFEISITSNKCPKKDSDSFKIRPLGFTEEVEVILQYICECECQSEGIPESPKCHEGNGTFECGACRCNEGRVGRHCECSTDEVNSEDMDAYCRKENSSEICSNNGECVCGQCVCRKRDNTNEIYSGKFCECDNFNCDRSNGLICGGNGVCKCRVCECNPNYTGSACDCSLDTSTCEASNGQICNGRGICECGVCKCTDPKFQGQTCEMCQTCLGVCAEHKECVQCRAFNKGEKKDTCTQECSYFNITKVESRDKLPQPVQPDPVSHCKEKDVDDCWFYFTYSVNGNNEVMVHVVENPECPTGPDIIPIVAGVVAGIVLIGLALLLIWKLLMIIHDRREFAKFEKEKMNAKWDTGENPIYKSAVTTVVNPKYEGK
Sequence of Integrin beta-1 (Homo sapiens) + Integrin alpha-4 (Homo sapiens) (P13612 whole entry, looked up): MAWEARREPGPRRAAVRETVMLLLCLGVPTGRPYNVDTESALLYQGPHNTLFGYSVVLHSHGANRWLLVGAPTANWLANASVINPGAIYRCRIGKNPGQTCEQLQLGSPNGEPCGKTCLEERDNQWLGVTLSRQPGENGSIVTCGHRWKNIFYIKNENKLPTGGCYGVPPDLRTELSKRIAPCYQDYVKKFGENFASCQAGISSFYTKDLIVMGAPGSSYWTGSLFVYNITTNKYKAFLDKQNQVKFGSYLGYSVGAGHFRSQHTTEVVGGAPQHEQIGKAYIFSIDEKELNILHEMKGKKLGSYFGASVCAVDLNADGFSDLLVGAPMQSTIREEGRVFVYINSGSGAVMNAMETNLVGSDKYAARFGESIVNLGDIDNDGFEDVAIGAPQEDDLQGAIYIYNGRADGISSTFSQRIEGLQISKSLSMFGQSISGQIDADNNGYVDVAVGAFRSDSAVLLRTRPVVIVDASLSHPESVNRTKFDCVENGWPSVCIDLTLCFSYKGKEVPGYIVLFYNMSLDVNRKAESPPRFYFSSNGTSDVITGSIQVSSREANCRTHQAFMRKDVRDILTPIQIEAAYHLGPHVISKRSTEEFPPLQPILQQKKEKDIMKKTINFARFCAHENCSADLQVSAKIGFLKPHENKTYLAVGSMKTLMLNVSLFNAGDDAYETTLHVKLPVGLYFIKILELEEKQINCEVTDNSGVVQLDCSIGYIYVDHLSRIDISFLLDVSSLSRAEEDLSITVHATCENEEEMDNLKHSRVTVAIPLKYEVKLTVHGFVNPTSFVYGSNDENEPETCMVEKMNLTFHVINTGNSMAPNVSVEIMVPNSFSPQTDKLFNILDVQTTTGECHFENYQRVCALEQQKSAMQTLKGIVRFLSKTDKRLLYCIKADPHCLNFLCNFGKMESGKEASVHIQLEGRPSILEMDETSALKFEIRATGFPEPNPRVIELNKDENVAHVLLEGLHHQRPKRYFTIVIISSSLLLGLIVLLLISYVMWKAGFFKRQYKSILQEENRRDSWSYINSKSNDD

[8] = superoxide lowering in aged yeast cells, pilot screen, validation compound set (AID 2706;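 active means superoxide response below 65% of plate, a cut near 3 SD across the whole screen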;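 further: yeast exposed to compound for one week at 30 degrees C before staining; 100% = mean of all compound wells on the same plate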); settings: S. cerevisiae aging, superoxide DHE fluorescence; at 10 µM; stronger effect = lower value
[9] = molecular target: Beta-adrenergic receptor kinase 1 (Homo sapiens) (UniProt P25098); test: GRK2 binders displacing RNA aptamer, biochemical, validation, human GRK2, bead flow cytometry (AID 488806;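 active means aptamer binding inhibition above 30%, about 3 SD of noise from non-fluorescent compounds; inactive means inhibition at or below 30%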); settings: bead-bound GRK2, FAM-aptamer displacement, at 10 µM, stronger effect = higher value
Sequence of Beta-adrenergic receptor kinase 1 (Homo sapiens) (P25098 whole entry, looked up): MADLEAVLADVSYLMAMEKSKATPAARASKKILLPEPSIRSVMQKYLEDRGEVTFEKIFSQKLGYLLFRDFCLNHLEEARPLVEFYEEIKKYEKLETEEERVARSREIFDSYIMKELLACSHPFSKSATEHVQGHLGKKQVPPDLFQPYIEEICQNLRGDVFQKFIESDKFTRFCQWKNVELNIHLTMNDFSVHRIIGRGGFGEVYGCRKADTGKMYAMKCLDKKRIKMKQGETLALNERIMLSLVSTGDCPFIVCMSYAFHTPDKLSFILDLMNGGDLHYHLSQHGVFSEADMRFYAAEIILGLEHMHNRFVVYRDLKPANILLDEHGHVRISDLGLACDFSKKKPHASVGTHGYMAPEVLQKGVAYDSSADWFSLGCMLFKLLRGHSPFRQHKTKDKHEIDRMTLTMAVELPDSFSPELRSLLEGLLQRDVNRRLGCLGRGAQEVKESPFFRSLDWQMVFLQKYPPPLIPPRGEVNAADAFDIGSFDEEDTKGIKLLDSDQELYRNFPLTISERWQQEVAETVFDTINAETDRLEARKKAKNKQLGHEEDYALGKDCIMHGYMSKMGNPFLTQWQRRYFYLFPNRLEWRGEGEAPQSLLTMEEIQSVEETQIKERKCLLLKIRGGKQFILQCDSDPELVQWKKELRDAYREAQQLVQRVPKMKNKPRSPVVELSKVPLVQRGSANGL

[10] = molecular target: Beta-2 adrenergic receptor (Homo sapiens) (UniProt P07550); test: beta2AR agonists driving receptor internalization, pilot screen, cell-based, FAP fluorogen, flow cytometry, validation set (AID 504459;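 active means percent response above 42, roughly 3 SD of non-fluorescent test compounds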;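 further: agonist-driven loss of surface beta2AR via internalization measured by FAP dye flow cytometry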); settings: Am2.2-beta2AR cells, FAP surface receptor flow cytometry; at 10 µM; stronger effect = higher value
Sequence of Beta-2 adrenergic receptor (Homo sapiens) (P07550 whole entry, looked up): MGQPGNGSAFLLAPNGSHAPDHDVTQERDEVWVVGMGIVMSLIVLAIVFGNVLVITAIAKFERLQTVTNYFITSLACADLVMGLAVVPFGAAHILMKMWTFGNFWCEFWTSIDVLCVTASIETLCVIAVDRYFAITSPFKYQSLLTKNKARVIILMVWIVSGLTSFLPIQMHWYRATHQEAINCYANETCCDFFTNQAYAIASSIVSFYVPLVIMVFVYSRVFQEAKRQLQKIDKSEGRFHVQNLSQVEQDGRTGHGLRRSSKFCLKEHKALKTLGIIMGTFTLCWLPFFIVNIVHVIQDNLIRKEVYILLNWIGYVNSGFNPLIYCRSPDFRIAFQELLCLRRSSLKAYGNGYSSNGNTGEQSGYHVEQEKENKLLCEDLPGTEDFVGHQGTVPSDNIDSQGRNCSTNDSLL

[11] = molecular target: AP-2 complex subunit beta (Homo sapiens) (UniProt P63010); test: inhibitors of arrestin peptide binding to AP2, pilot screen, biochemical, validation set, GST-AP2 beads, flow cytometry (AID 504541;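 active means inhibition above 54%, about 3 SD of non-fluorescent compounds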;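 further: AP2 carries R879A mutation and is captured from E. coli lysate; bead-bound FITC arrestin peptide fluorescence measuring arrestin peptide binding to AP2; 0% = DMSO wells and 100% = excess unlabeled arrestin peptide control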); settings: FITC arrestin peptide, at 10 µM, stronger effect = higher value, AP2 beta2 appendage fragment, R879A mutant
Sequence of AP-2 complex subunit beta (Homo sapiens) (P63010 whole entry, looked up, the tested form may be a part, one chain of several): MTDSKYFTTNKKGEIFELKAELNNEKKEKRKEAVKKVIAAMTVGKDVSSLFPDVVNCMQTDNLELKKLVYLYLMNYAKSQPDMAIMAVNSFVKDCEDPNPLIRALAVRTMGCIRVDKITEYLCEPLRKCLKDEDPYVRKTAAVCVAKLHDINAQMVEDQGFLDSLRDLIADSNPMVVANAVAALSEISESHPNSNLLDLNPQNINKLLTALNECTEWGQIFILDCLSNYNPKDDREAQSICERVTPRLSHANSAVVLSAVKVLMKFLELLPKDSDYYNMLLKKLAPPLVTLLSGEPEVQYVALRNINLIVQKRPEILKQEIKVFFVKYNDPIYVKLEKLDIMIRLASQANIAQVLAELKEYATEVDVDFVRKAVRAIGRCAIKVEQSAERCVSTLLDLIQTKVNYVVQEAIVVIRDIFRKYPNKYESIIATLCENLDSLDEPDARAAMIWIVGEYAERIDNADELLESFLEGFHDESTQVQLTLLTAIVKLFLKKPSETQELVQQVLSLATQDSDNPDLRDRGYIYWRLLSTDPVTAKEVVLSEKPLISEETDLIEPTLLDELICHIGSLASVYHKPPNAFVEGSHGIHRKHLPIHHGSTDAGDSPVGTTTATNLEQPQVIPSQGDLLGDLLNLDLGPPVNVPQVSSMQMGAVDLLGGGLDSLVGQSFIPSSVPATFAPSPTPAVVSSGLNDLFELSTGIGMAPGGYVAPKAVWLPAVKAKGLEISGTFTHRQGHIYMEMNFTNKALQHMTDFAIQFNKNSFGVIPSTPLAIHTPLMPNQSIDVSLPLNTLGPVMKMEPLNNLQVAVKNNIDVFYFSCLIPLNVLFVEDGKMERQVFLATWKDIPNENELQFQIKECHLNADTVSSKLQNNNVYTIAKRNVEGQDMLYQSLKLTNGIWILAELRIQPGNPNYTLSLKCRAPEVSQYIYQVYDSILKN

[12] = yeast V-ATPase proton transport modulators, S. cerevisiae, pHLuorin, HTS validation (AID 504600; in the data active means response above about 15%;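 further: plate controls were DMSO for no effect and reference compound for full effect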); settings: S. cerevisiae pHLuorin cytosolic pH, at 10 µM, stronger effect = higher value
[13] = tested on: anti-desmoglein-3 scFv antibody binding to human DSG3; test: inhibitors of anti-DSG3 scFv binding to DSG3, pilot screen, biochemical, validation compound set, bead-based, flow cytometry (AID 588368;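 active means binding below the plate cutoff, the plate median minus 3 SD, with a reading above zero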;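 further: signal is the median channel fluorescence of bead-bound GFP antibody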); settings: Protein G beads, DSG3-Fc, scFv-GFP binding, at 10 µM, stronger effect = lower value
[14] = inhibitors of fungal efflux pumps CDR1, CDR2, MDR1, pilot screen, validation compound set, multiplex, phenotypic (AID 588506;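 active means efflux inhibition above 0.42, the validation set average plus 4 SD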;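 further: Nile Red retained in cells so higher fluorescence means more efflux inhibition; 0 = negative control wells and 1 = enniatin B 25 µM full block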); settings: S. cerevisiae pump-expressing triplex, Nile Red efflux flow cytometry; at 10 µM; stronger effect = higher value; the pumps come from Candida albicans
[15] = molecular target: ATP-binding cassette sub-family B member 6 (Homo sapiens) (UniProt Q9NP58); test: ABCB6 transporter inhibitors, pilot screen, K562-ABCB6 cells, flow cytometry, validation set (AID 588550;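 active means inhibition above the screen-wide mean plus 3 SD, about 51%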;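 further: 0% = DMSO wells and 100% = benzethonium chloride 70 µM positive control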); settings: K562-ABCB6 porphyrin accumulation, 1 h, at 10 µM, stronger effect = higher value
Sequence of ATP-binding cassette sub-family B member 6 (Homo sapiens) (Q9NP58 whole entry, looked up): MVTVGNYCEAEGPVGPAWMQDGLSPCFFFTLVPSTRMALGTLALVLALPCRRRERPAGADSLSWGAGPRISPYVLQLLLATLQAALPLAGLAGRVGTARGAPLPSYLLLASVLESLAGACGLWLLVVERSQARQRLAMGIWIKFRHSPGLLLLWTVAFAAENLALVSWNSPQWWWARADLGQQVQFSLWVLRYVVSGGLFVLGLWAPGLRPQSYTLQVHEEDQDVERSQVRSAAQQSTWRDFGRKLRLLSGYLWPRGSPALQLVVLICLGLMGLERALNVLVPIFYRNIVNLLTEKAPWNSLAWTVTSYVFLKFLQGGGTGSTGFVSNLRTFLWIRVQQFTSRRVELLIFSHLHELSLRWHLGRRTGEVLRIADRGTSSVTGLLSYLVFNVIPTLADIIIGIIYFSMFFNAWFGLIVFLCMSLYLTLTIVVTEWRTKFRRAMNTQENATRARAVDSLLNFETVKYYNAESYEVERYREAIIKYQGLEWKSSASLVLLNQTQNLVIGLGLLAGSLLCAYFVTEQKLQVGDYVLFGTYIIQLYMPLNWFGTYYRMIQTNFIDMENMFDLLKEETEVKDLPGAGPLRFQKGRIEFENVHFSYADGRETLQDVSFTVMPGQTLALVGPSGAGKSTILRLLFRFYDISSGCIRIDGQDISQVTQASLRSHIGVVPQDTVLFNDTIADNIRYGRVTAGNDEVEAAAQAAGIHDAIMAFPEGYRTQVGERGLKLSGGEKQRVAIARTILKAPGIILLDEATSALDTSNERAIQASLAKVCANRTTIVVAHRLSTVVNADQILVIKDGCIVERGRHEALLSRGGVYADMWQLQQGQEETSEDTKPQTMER

[16] = promoters of myeloid differentiation in arrested cells, primary screen, cell-based, GFP/MAC1 double positive, flow cytometry, validation set (AID 588685); settings: ER-HoxA9 marrow cells, stronger effect = higher value, normalized: vehicle 0, fulvestrant 100;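 further: compound exposure lasts four days before antibody staining and flow analysis; 0% = DMSO wells and 100% = 5 µM fulvestrant positive control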

| SMILES | percent of DMSO control GFP [1] | GFP response vs DMSO [2] | percent response of DMSO control [3] | GFP response vs DMSO [4] | GFP response, % of DMSO [5] | double positive events [6] [%] | vesicle binding response [6] | inhibition [7] | superoxide response (% of plate) [8] | aptamer binding inhibition [9] | response [10] | inhibition [11] | response [12] | binding (% of control) [13] | efflux inhibition (fraction of control) [14] | inhibition [15] | differentiation response [16] |
| --- | --- | --- | --- | --- | --- | --- | --- | --- | --- | --- | --- | --- | --- | --- | --- | --- | --- |
| COCCNC(=O)CSc1ccc(Cl)cc1 | 104% (inactive) | 106% (inactive) | 105% (inactive) | 88.7% (inactive) | 103% (inactive) | 62.8 | 245% (inactive) | -0.45% (inactive) | 112% (inactive) | 1% (inactive) | -6.87% (inactive) | 7.8% (inactive) | -1.2% (inactive) | 92% (inactive) | 0.14 (inactive) | 10% (inactive) | -12.5% (inactive) |
| O=C(O)CCn1cnc2ccccc2c1=O | 97.8% (inactive) | 113% (inactive) | 93.9% (inactive) | 111% (inactive) | 97.4% (inactive) | 58.8 | 172% (inactive) | 9.13% (inactive) | 101% (inactive) | 4% (inactive) | -1.18% (inactive) | -3.21% (inactive) | 5.74% (inactive) | 101% (inactive) | -0.28 (inactive) | 7% (inactive) | -8.8% (inactive) |
| CC(C)(C)C(=O)Nc1cccc(OC(F)(F)C(F)Cl)c1 (stereo unspecified) | 105% (inactive) | 106% (inactive) | 105% (inactive) | 107% (inactive) | 113% (inactive) | 66.2 | 212% (inactive) | 25.3% (inactive) | 105% (inactive) | 4% (inactive) | -32.2% (inactive) | 8.53% (inactive) | 18.4% (active) | 99.5% (inactive) | -0.04 (inactive) | 5% (inactive) | 11.8% (inactive) |
| COC(=O)CSc1nc2ccc(N)cc2s1 | 104% (inactive) | 103% (inactive) | 104% (inactive) | 95.3% (inactive) | 97.8% (inactive) | 64.4 | 189% (inactive) | -3.57% (inactive) | 110% (inactive) | -1% (inactive) | 5.1% (inactive) | 4.01% (inactive) | -1.65% (inactive) | 92% (inactive) | 0.02 (inactive) | -5% (inactive) | 12% (inactive) |
| Nc1cc(-c2ccncc2)c[nH]c1=O | 103% (inactive) | 103% (inactive) | 112% (inactive) | 102% (inactive) | 105% (inactive) | 63.1 | 184% (inactive) | -11.8% (inactive) | 82.5% (inactive) | -6% (inactive) | 8.85% (inactive) | -8.58% (inactive) | -0.06% (inactive) | 105% (inactive) | 0.015 (inactive) | -6% (inactive) | -4.57% (inactive) |
| CC/C(=C(\c1ccc(O)cc1)c1ccc(OCCN(C)C)cc1)c1ccccc1 | 107% (inactive) | 108% (inactive) | 109% (inactive) | 99.1% (inactive) | 114% (inactive) | 62.9 | 157% (inactive) | 15% (inactive) | 97.5% (inactive) | -6% (inactive) | 38.5% (inactive) | 42.2% (inactive) | -1.39% (inactive) | 112% (inactive) | 0.29 (inactive) | 21% (inactive) | -3.11% (inactive) |
| CC(NC(=O)c1cccnc1)C(=O)O (stereo unspecified) | 105% (inactive) | 98.5% (inactive) | 114% (inactive) | 78.6% (inactive) | 90.5% (inactive) | 53.1 | 54.6% (active) | -5.89% (inactive) | 94.6% (inactive) | 4% (inactive) | -9.77% (inactive) | 0.46% (inactive) | -5.71% (inactive) | 99.1% (inactive) | -0.1 (inactive) | 8% (inactive) | -7.2% (inactive) |
| CCc1nc2ccccc2c(NC(=O)CN2CC(C)CC(C)C2)c1C (stereo unspecified) | 99% (inactive) | 105% (inactive) | 101% (inactive) | 90.7% (inactive) | 96.2% (inactive) | 63.1 | 179% (inactive) | -7.72% (inactive) | 105% (inactive) | -2% (inactive) | 0.46% (inactive) | -1.11% (inactive) | 9.89% (inactive) | 93.8% (inactive) | 0.11 (inactive) | 10% (inactive) | 0.24% (inactive) |
| COc1cc2[nH]c3c(=O)n(CCN4CCOCC4)cnc3c2cc1OC | 101% (inactive) | 96.3% (inactive) | 101% (inactive) | 101% (inactive) | 99.4% (inactive) | 60.3 | 172% (inactive) | -7.25% (inactive) | 98.5% (inactive) | 3% (inactive) | -0.47% (inactive) | 13.5% (inactive) | -1.31% (inactive) | 102% (inactive) | -0.17 (inactive) | 5% (inactive) | 4% (inactive) |
| CC(C)(C)N1NC2(CCCCC2)NC1=S | 99.8% (inactive) | 113% (inactive) | 118% (inactive) | 80.9% (inactive) | 95.2% (inactive) | 53.1 | 193% (inactive) | -3.24% (inactive) | 125% (inactive) | -1% (inactive) | -12.5% (inactive) | -12.7% (inactive) | 0.59% (inactive) | 104% (inactive) | 0.27 (inactive) | 7% (inactive) | 1.64% (inactive) |
| Cc1nonc1CN(C)C(=O)c1ccc(OC2CCN(C(=O)c3cccnc3)CC2)cc1 | 103% (inactive) | 105% (inactive) | 109% (inactive) | 98% (inactive) | 102% (inactive) | 57.8 | 176% (inactive) | 12.3% (inactive) | 94.8% (inactive) | 0% (inactive) | -1.64% (inactive) | -7.99% (inactive) | 2.88% (inactive) | 103% (inactive) | 0.05 (inactive) | 12% (inactive) | -8.96% (inactive) |
| CCCN1CCC(NC(=O)Nc2ccc(Br)cc2)CC1 | 104% (inactive) | 110% (inactive) | 102% (inactive) | 92.7% (inactive) | 102% (inactive) | 63.2 | 96.6% (inactive) | -0.45% (inactive) | 94.7% (inactive) | -5% (inactive) | 1.9% (inactive) | -13.3% (inactive) | 1.92% (inactive) | 96.8% (inactive) | -0.23 (inactive) | 16% (inactive) | 13.9% (inactive) |
| CC(NC(=O)c1ccc(N2CCNCC2)c([N+](=O)[O-])c1)C12CC3CC(CC(C3)C1)C2 (stereo unspecified) | 92.8% (inactive) | 111% (inactive) | 101% (inactive) | 114% (inactive) | 92.6% (inactive) | 56.9 | 87.2% (inactive) | 9.13% (inactive) | 101% (inactive) | -1% (inactive) | -1.73% (inactive) | -4.72% (inactive) | 0.8% (inactive) | 98.2% (inactive) | -0.1 (inactive) | 7% (inactive) | -23.2% (inactive) |
| CC(C)Cc1ccc(C(C)C(=O)O)cc1 (stereo unspecified) | 105% (inactive) | 104% (inactive) | 95.7% (inactive) | 142% (inactive) | 111% (inactive) | 59.8 | 141% (inactive) | 4.84% (inactive) | 144% (inactive) | 0% (inactive) | -11.9% (inactive) | -1.77% (inactive) | 0.95% (inactive) | 107% (inactive) | -0.17 (inactive) | 5% (inactive) | -1.05% (inactive) |
| CC12CCCCN1CCCc1c2[nH]c2ccccc12 (stereo unspecified) | 99.6% (inactive) | 105% (inactive) | 115% (inactive) | 82.8% (inactive) | 99.5% (inactive) | 61.3 | 149% (inactive) | -22.2% (inactive) | 99.9% (inactive) | -6% (inactive) | 8.33% (inactive) | 3.51% (inactive) | 0.15% (inactive) | 112% (inactive) | -0.2 (inactive) | -49% (inactive) | 11% (inactive) |
| CC1(CC(=O)Nc2ccccc2)NC(=S)N(c2ccccc2)N1 (stereo unspecified) | 106% (inactive) | 111% (inactive) | 90.1% (inactive) | 134% (inactive) | 104% (inactive) | 49.5 | 9640% (inactive) | -0.43% (inactive) | 109% (inactive) | 5% (inactive) | -7.2% (inactive) | -4.29% (inactive) | -0.03% (inactive) | 99.1% (inactive) | -0.13 (inactive) | 6% (inactive) | -18.4% (inactive) |
| O=C(c1cccc2ccccc12)C1CCCN(C(=O)CCN2CCCO2)C1 (stereo unspecified) | 104% (inactive) | 98.3% (inactive) | 109% (inactive) | 105% (inactive) | 106% (inactive) | 62.4 | 377% (inactive) | 7.85% (inactive) | 90.5% (inactive) | 0% (inactive) | -9.24% (inactive) | -0.89% (inactive) | 2.67% (inactive) | 96.4% (inactive) | -0.32 (inactive) | 4% (inactive) | -0.73% (inactive) |
| CC(C)CCn1c(N2CCc3ccccc3C2)nc2c1c(=O)[nH]c(=O)n2C | 92.6% (inactive) | 128% (inactive) | 108% (inactive) | 83.1% (inactive) | 83.3% (inactive) | 54.4 | 184% (inactive) | -6.15% (inactive) | 98% (inactive) | -2% (inactive) | -18.6% (inactive) | 2.58% (inactive) | 2.15% (inactive) | 104% (inactive) | -0.24 (inactive) | 12% (inactive) | -4.91% (inactive) |
